Where “and” joins values, the source holds several entries; their conditions need not be identical. Equal values may be shown once. Compounds without any hit were thinned out: in the full panel of roughly 83,000, 20% have a hit.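 Step 1: grow cells in 96-well plates. Step 2: add test compound at a single concentration. Step 3: incubate 48 h. Step 4: record percent growth.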 Unmarked numbers belong to inactive results. Calls of active or inactive are those of the source.
Test system: NCI-H322M lung
Test: NCI-60 one-dose screen, 48 h (100 = growth as untreated, 0 = no growth, -100 = all killed)
Conditions: 10 µM unless noted
Description: Growth inhibition of the NCI-H322M human Non-Small Cell Lung tumor cell line is measured as a screen for anti-cancer activity. Cells are grown in 96 well plates and exposed to the test compound for 48 hours. Compounds are tested at a single concentration, which is 10^-5 M for most compounds. The reported endpoint is percent growth (GI% or GIPRCNT), where numbers from 0 - 100% represent growth inhibition, and numbers from -100% - 0 represent cell death. For example, a value of 40 represents 60% growth inhibition. A value of 0 means no net growth occurred over the course of the experiment. A value of -40 indicates 40% of cells at the beginning of the experiment died by the end of the experiment. A value of -100 means all cells are dead at the end of the experiment.
NCI-60 Human Tumor Cell Lines Screen was performed using the standard one-dose NCI protocol, which is described in more detail at https://dtp.cancer.gov/discovery_development/nci-60/default.htm.
Compounds with GIPRCNT values below 10 were considered active. Activity score was based on GIPRCNT using the following formula: […]
Score is 0 for GIPRCNT values of 100 or above, 50 for GIPRCNT values of 0, and 100 for GIPRCNT values of -100.

SMILES	growth
COC(=O)CCSC1=C(C)C(=O)c2ccccc2C1=O	99%
COC(=O)c1cccc(NC2=CC(=O)C(C)=C(C)C2=O)c1	104%
O=C1CSC(c2cn(-c3ccccc3)nc2-c2ccc(Cl)cc2)N1c1ccccc1 (stereo not given)	112%
C/C(=C(/C)C1CC1CCNC1CCC(NC(=O)OC(C)(C)C)CC1)c1ccccc1 (stereo not given)	89.2%
O=C(CCCCCCNC(=O)C(O)(O)C(F)(F)F)Nc1ncc(-c2ccccc2)s1	3.47% (active)
COc1ccc(-c2cc(-c3ccc(N4CCOCC4)cc3)n3c(n2)nc2ccccc23)cc1OC	94.6%
CN1CCN(c2ccc(Nc3nc(NCCCNS(=O)(=O)c4cccc5ccccc45)c4sccc4n3)cc2)CC1	11.4%
CCc1cc2c(cc1Cl)nc1c(=O)[nH]c(=O)nc-1n2CCOCC(C)(C)C	63.7%
COc1cccc2c1[C@H](OC)[C@]13O[C@@]1(C2=O)[C@H](O)[C@H](C)[C@@](O)(C(=O)[C@@H]1O[C@H]1C)[C@@H]3O	1.69% (active)
CCCCCc1ccc(S(=O)(=O)Nc2cc(-c3csc(N)n3)ccc2OC)cc1	103%
O=C(CCl)Nc1ccc(NC(=O)c2cc(Cl)ccc2O)c(Cl)c1	96%
COc1ccc(C(=O)c2c(N)c(C#N)cn2-c2ccc(Cl)cc2Cl)cc1	93.8%
C#C[C@]1(O)CC[C@H]2[C@@H]3CC=C4c5sc(Nc6cc(C)cc(C)c6)nc5CC[C@]4(C)[C@H]3CC[C@@]21C	40.9%
c1ccc(-c2cn3c(-c4c[nH]c5ccccc45)csc3n2)cc1	85.4%
CCCCSC1=C(Cl)CN(c2ccccc2)C1=O	101%
CCOC(=O)C1=C(C)NC(C)=C(C(=O)OC(C)C)C1c1cccc(C#N)c1 (stereo not given)	100%
NCCNC(=O)c1cccc(COc2ccccc2NC(=O)c2cc(Br)c(Br)[nH]2)c1	99.7%
Cc1c(C(=O)/C=C/c2ccc(Cl)cc2)nnn1-c1ccc2oc(=O)ccc2c1	98.5%
C=C(C)[C@@H]1CC[C@]2(C(=O)N3CCN(C)CC3)CC[C@]3(C)[C@H](CC[C@@H]4[C@@]5(C)CC[C@H](OP(=O)(OCC)OCC)C(C)(C)[C@@H]5CC[C@]43C)[C@@H]12	101%
CC(=O)/C(N=Nc1ccc2oc(=O)ccc2c1)=C(\C)O	55.1%

SMILES	growth
Nc1cc(C(=O)N/N=C\c2ccc(OC(F)F)c(OC3CCCC3)c2)nn1CC(O)c1ccccc1 (stereo not given)	103%
Clc1cccc(/C=N/Nc2nc(N/N=C/c3cccc(Cl)c3)nc(N3CCCCC3)n2)c1	101%
CCc1nnc(NC(=O)c2cc(-c3ccc(Cl)cc3Cl)oc2C)s1	85.4%
Cc1ccc2c(n1)C(=O)C(Cl)=C(Nc1ccc(C(C)C)cc1)C2=O	84.4%
CC(Nc1ncnc2ccc(-c3cnc(N)nc3)cc12)c1ccccc1 (stereo not given)	2.74% (active)
O=C(CCCCCCN1CC(=O)N2[C@@H](c3cccs3)c3[nH]c4ccccc4c3C[C@H]2C1=O)NO	79.8%
O=C(N/N=C\c1ccc([N+](=O)[O-])cc1)c1ccc2nc(-c3ccc(Br)cc3)[nH]c2c1	68.2%
Clc1ccc(CSc2nnc(-c3ccc(Cl)cc3)n2-c2ccccc2)cc1	92.7%
COc1ccc(C2c3[nH]c4ccc(Cl)cc4c3CCN2c2oc(CO)nc2C#N)cc1 (stereo not given)	70.4%
C/C(=N\NC(=O)Nc1ccccc1)c1nnn(-c2ccc([N+](=O)[O-])cc2)c1C	99.1%
C#CCOc1ccc(-c2csc(NC(=O)C=C)n2)cc1NS(=O)(=O)c1cccc2c(N(C)C)cccc12	87.6%
CCCCCCCCCCCC(=O)NC(C)(C)C(=O)N1CCCC1C(=O)NC(C)(C)C(=O)NC(C)(C)C(=O)N1CCCC1C(=O)NC(C)(C)C(=O)NC(C)(C)C(=O)N1CCCC1C(=O)NC(C)C(=O)NCCC(=O)NC(C)C(=O)NC(C)(C)C(=O)NC(C)(C)C(=O)NC(C)(C)C(=O)NCCC(=O)NC(C)(C)C(=O)NC(C)(C)C(=O)NC(C)(C)C(=O)NC(C)C(=O)NCCC(=O)O (stereo not given)	-99.6% (active)
CC1=Cc2ccccc2OC12C=Cc1ccccc1O2 (stereo not given)	89.7%
Cn1cc(-c2cc3ncnc(Nc4ccc(CC(=O)Nc5nc(C(C)(C)C)cs5)cc4)c3s2)cn1	43.8%
CC1(C)C=Cc2cc(/C(N)=N/C(N)=N/c3nc4ccccc4s3)ccc2O1	93.8%
CCc1cc(OC(=O)N2CCN(CCC(C)(COC(C)(C)C)COC(C)(C)C)CC2)ccc1Nc1cc(-c2ccc(-n3cccn3)cc2)[nH]n1	101%
C[C@@H]1OCC2(CCN(c3cnc(C(=O)Nc4cc(F)cc5cccnc45)cn3)CC2)[C@@H]1N	85.3%
O=C(/C=C/c1ccccc1Cl)Nc1ncc(Cc2cc(Cl)ccc2Cl)s1	48.5%
Brc1cc(-c2cc(-c3ccc4c(c3)OC=CO4)[nH]n2)cs1	91.4%
COc1cc(-c2nc(-c3ccccc3)[nH]c2-c2ccnc(NCCCNS(=O)(=O)c3ccc(C(F)(F)F)cc3)n2)ccc1Cl	82.2% and 76.4%

Source: PubChem BioAssay (NCI)
